Hits are enriched below; roughly 12% of the tested compounds scored in any of these assays.
SARS PLpro yeast = blocks SARS-CoV papain-like protease in a yeast assay; S. cerevisiae expressing SARS-CoV PLpro, growth rescue; Potency, µM (top dose mostly 32.9 µM), without a hit: top-dose activity, positive = growth rescue, actives largely listed as activators; 330,000 compounds, 0.19% hits; calls by dose curve; also: 0% is about no effect; nearly all actives have a fitted effect of over 55% in size
AMA1 RON2 block = AMA1-RON2 (P. falciparum) interaction inhibition; AlphaScreen AMA1-biotinylated RON2 peptide binding; Potency, µM (top dose mostly 58.2 µM), for the others: top-dose activity change, negative = inhibition, actives largely listed as inhibitors; 360,000 compounds, 0.2% hits; AID 720542;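 also: 0% = vehicle wells and -100% = peptide control; nearly all actives have a fitted effect of over 45% in size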
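AMA1 (3D7) with his tag at 25 nM final met compounds first, then biotinylated RON2 peptide at 25 nM; detection used donor plus acceptor beads, 10 µg/mL apiece, read by AlphaScreen after 30 min at room temperature.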
NS1 inh = inhibitors of influenza NS1 protein function | AID 2326 | Potency, µM (top dose mostly 46.1 µM), without a hit: at the highest dose activity, positive = more growth | 270,000 compounds, 0.4% hits; calls by dose curve; also: actives are rising curves; nearly all actives have a fitted effect of over 50% in size
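OD600 was taken as the measure of yeast growth restored by compound in an NS1-expressing S. cerevisiae strain. Cells had been washed out of glucose medium and diluted 1:100 into galactose -URA medium, pH 6.0.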
Pf growth 48h = P. falciparum growth inhibition at 48 hours (one generation); P. falciparum luciferase growth in erythrocytes, 48 h; Potency, µM (highest dose often 28.7 µM), without a hit: top-dose activity change, negative = inhibition, hits mostly inhibitors; 310,000 compounds, 5.9% hits; also: % is scaled to controls: 0 for no effect and ±100 for the full control effect
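In quantitative HTS format, infected erythrocytes bearing luciferase-reporter parasites were treated for a single generation at 37 C. Luminescence after adding detection reagent served as the growth measure.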
Pf growth 96h = inhibits malaria parasite growth, 96 h. P. falciparum luciferase reporter growth, 96 h. Potency, µM (doses to about 28.7 µM), inactives show top-dose activity change, negative = inhibition, most hits filed as inhibitors. 320,000 compounds, 6.9% hits; also: % is scaled to controls: 0 for no effect and ±100 for the full control effect
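Luminescence readout: decreased luciferase signal marks inhibited growth of reporter-expressing P. falciparum in infected red cells (2% hematocrit, 0.05% parasitemia final), exposed to compound two generations (96 h, 37 C, 5% CO2).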
HCV inh = blocks hepatitis C virus | AID 651820 | Potency, µM (doses to about 41.8 µM), inactives show top-dose activity change, negative = inhibition, most hits filed as inhibitors | Huh7.5.1 HCVcc-Cre infection, luciferase reporter, 44 h | 340,000 compounds, 3.4% hits; also: % is scaled to controls: 0 for no effect and ±100 for the full control effect
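Luciferase read-out (15 sec integration) after a 15 min room-temperature substrate step quantifies HCVcc-Cre infection. Cells, 1,000 per well, had compound added 4 h post-plating, then virus at ~0.5 moi, and were cultured 44 h.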
Numbers without * were called inactive; ? = inconclusive; / = no result shown; [ ] = dose if it differs, or a comment. Unless noted, calls follow the shape of the dose curve; as a rule, active = well fitted curve in the direction sought with a large enough effect; inconclusive = small, poorly fitted or top-dose-only effect, or another doubt; inactive = no such curve, though single readings can be large; an effect the other way counts as inactive or inconclusive. Potency is read from the fitted curve at half-maximal effect.

SMILES | SARS PLpro yeast | AMA1 RON2 block | NS1 inh | Pf growth 48h | Pf growth 96h | HCV inh
N#C/C(=C(/O)c1ccc(Cl)c([N+](=O)[O-])c1)c1nc2ccccc2[nH]1 | -1% | 83% | -3% | 38% | -2% | -11%
OCCC1CN(Cc2ccc3nonc3c2)CCN1Cc1ccsc1 (stereo unspecified) | 0% | 5% | 2% | 18% | 0% | 1%
C#CCOCCOCCOCCNc1nc(N2CCN(C(=O)[C@H](Cc3cc4ccccc4[nH]3)n3cc([C@@H](N)Cc4ccc(O)cc4)nn3)CC2)nc(N2CCN(C(=O)[C@H](Cc3cc4ccccc4[nH]3)n3cc([C@@H](N)CC(C)C)nn3)CC2)n1 | -3% | ? | -15% | 13µM* | 10µM* | 43%
CCOC(=O)c1cc(-c2ccccc2)sc1NC(=O)CSc1nnnn1C | 5% | 6% | -28% | ? | ? | ?
CCOC(=O)c1cnc(SC)nc1Nc1cccc(F)c1 | 0% | 6% | 0% | 13% | -5% | ?
CCN(CC(=O)Nc1ccc(NC(C)=O)cc1)C(=O)c1cc(-c2ccccc2)nn1-c1ccccc1 | 0% | -5% | / | ? | ? | -25%
COc1ccc(C)cc1S(=O)(=O)N(CC(=O)Nc1cccc([N+](=O)[O-])c1)c1ccccc1 | 7% | 12% | 21% | ? | 12µM* | 1%
Cc1cccc(NC(=O)c2nc[nH]c2C(=O)N[C@@H](Cc2ccccc2)C(=O)OC(C)(C)C)c1 | -1% | 111% | ? | ? | 12µM* | ?
COc1ccc(C2=C(c3ccccc3)OC(OC)c3cc(F)ccc32)cn1 (stereo unspecified) | / | -3% | / | / | / | /
CCCCCCCC(=O)OCC(O)CO (stereo unspecified) | -1% | 2% | 6% | 8% | -11% | 3%[8.37 µM]
CC(=O)N1CCCc2cc(S(=O)(=O)N3CCCC(C(=O)Nc4cccc(C)c4)C3)ccc21 (stereo unspecified) | -1% | 5% | -7% | -20% | 16% | ?
COc1cccc(CNCCc2cccc(F)c2)c1OC | 0% | -17% | 6% | -17% | 4.1µM* | 7%
c1ccc(Nc2c3c(nc4ccccc24)CCC3)cc1 | -1% | -7% | -4% | ? | 9% | ?
O=C(Nc1cccc(Cl)c1)OC1CCCCc2cccnc21 (stereo unspecified) | -3% | -12% | -51% | 3.7µM* | -25% | -25%
Cc1cccc(NC(=O)C(c2ccccc2Cl)N2CCOCC2)c1 (stereo unspecified) | -1% | -4% | / | 12µM* | 15µM* | 10%
CCCCN(CC)CCCNC(=S)Nc1ccc2nc(N3CCN(C)CC3)cc(C)c2c1 | -1% | -9% | 5% | ? | -1% | -30%
CCOc1ccc(C(=O)OC2CCCN(C)C2)cc1 (stereo unspecified) | 1% | -1% | -4% | -6% | 10µM* | -2%
Cc1ncc([N+](=O)[O-])n1CCOC(=O)NC(NCc1ccccc1Cl)C(Cl)(Cl)Cl (stereo unspecified) | -48% | 19% | -15% | ? | ? | 9%
O=C1C(Cl)=C(Nc2cccc(O)c2)C(=O)N1Cc1ccccc1 | -2% | -26% | / | -24% | 4.7µM* | -1%
O=C(NC1CCCCC1)C(c1ccc2ncccc2c1)N(Cc1ccc2c(c1)OCO2)C(=O)c1cccs1 (stereo unspecified) | -1% | -17% | -16% | ? | 5.9µM* | ?
CC1=CC(C)C(/C=N/N=C(N)N)C(C)C1 (stereo unspecified) | 0% | 6% | 8% | 12µM* | 2.9µM* | ?
COc1cc(/C=C/C(=O)O)cc(S(=O)(=O)NC2CC2)c1OC | 17% | -1% | 19% | 8% | 23% | 13%
CN1CCN(C(=O)c2cc(COc3c(F)cccc3F)on2)CC1c1ccccc1 (stereo unspecified) | 0% | 12% | -2% | -1% | 4.1µM* | -22%
CCN1CCN(c2cc(C)c3cc(NC(=S)N(CC)CC)ccc3n2)CC1 | -4% | -4% | 1% | 13µM* | 66% | ?
Cc1nc2ccccc2cc1OCc1ccc(Cl)cc1 | -21% | 6% | -23% | 3% | 14% | 7.1µM*
SMILES | SARS PLpro yeast | AMA1 RON2 block | NS1 inh | Pf growth 48h | Pf growth 96h | HCV inh
COc1ccccc1/C=C1\SC(=O)N(CC(=O)NCCCn2ccnc2)C1=O | / | 1% | -10% | 12µM* | ? | 10%
C=CCn1c(SCC(=O)N2CCN(c3ccccc3)CC2)nc2c([nH]c3ccccc32)c1=O | -8% | -10% | 6% | 104% | -8% | ?
CSc1ccc(C(=O)C2CCCN(Cc3cc4ccccc4[nH]3)C2)cc1 (stereo unspecified) | -1% | 32µM* | -2% | ? | -18% | ?
O=C(Nc1ccc([N+](=O)[O-])cc1)C1COc2ccccc2O1 (stereo unspecified) | 1% | 5% | -7% | ? | 27% | 16%
CN(/C(=N/S(=O)(=O)c1cccs1)c1ccccc1)c1ccccc1 | -13% | -5% | 4% | -9% | -22% | 16%
c1cc2c3c(cccc3c1)C(N1CCOCC1)=N2 | 3% | -13% | -3% | 32% | 13% | -7%
CCCn1c(NC(=O)CSCC(=O)Nc2cc(C)on2)nc2ccccc21 | -19% | 70% | / | ? | ? | ?
COc1ccccc1-c1cc(C(F)(F)F)nc(S(=O)(=O)CCCC(=O)NC(C)C)n1 | 2% | 7% | -4% | -8% | 13% | ?
COc1ccc(S(=O)(=O)N(Cc2ccco2)Cc2cc3ccccc3[nH]c2=O)cc1 | -2% | -5% | 5% | 2% | ? | 14µM*
CN(C)c1cc[n+](CC(=O)Nc2ccc(Cl)cc2)cc1 | 3% | 10% | -8% | 0.083µM* | ? | -20%
CC(C)(C)c1ccccc1OCCCCCn1ccnc1 | -3% | ? | -4% | 12µM* | 5.9µM* | ?
CCC1CCc2c(sc(NC(=O)c3ccoc3C)c2C(N)=O)C1 (stereo unspecified) | -16% | 5% | -63% | -9% | 129% | 5µM*
O=C(CNc1cccc(S(=O)(=O)N2CCOCC2)c1)Nc1cccc(Br)c1 | -1% | -14% | / | 6.6µM* | 9.3µM* | ?
CN1C(=O)/C(=C/c2cccc(Cl)c2)Sc2ccc(C(=O)N3CCOCC3)cc21 | -3% | -10% | 7% | ? | ? | 11µM*
CCOc1cccc(/C=C(/C#N)c2nc3ccccc3[nH]2)c1OCC(=O)O | 5% | 0% | 10% | 4% | ? | 5%
COc1ccc(/C=C2\SC(=O)N(CCCC(=O)Nc3ccc(C(=O)O)cc3)C2=O)cc1OC | 1% | 5% | 13% | 5% | -24% | 14%
CC1CCN(c2ccc(C(=O)O)cc2N)CC1 | 4% | -12% | 0% | 35% | 3.3µM* | -1%
